EP2 mod = modulates human prostaglandin E2 receptor EP2 signaling; EP2-expressing cells, cAMP HTRF FRET, PGE2 co-stimulation; hit rate 0.83% among 260,000; induction, % at 25 µM;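 active means compounds whose cAMP rise, as percent of the full-agonist control response, exceeds 60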;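 further: rat C6 glioma line stably carrying human EP2 under a CMV promoter; the protocol text gives 20 µM as final concentration; 100% = response of wells given 1 µM PGE2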
Target sequence (P43116 whole entry, looked up): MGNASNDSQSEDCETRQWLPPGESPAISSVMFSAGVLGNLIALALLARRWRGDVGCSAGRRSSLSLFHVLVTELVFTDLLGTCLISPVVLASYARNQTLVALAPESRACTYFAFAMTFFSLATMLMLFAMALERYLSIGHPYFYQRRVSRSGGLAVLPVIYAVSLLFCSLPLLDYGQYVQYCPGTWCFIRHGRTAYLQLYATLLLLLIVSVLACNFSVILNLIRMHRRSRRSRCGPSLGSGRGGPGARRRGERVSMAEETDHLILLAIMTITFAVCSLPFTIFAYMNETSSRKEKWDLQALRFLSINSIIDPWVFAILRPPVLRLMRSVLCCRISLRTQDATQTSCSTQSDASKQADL
Furin inh = human furin inhibition | purified furin, fluorogenic substrate cleavage | inhibition, % at 20 µM or 30 µM | hit rate 0.061% among 220,000 | AID 463115 | P09958; in the data active means inhibition above about 25%
Calpain2 inh = inhibitors of pig calpain II; purified calpain II, fluorogenic peptide substrate, 30 min; inhibition, % at 16 µM; hit rate 0.37% among 220,000;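 active means inhibition above about 50%, limit read from the data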
PGE2 EP2 inh = blocks the human prostaglandin E2 receptor EP2; hit rate 0.52% among 260,000; C6 glioma cells expressing human EP2, cAMP TR-FRET; cells stimulated with saturating PGE2; inhibition, % at 25 µM; P43116;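 active means percent inhibition above 40 after rounding to a whole number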;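 further: rat C6 glioma host cells with rolipram phosphodiesterase inhibitor present; the protocol text gives 20 µM as final concentration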
Efa HMGR inh = E. faecalis class II HMG-CoA reductase inhibition; hit rate 0.41% among 190,000; AID 1066; purified E. faecalis HMGR, NADPH absorbance 340 nm kinetic; inhibition, % at 10 µM;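 active means inhibition above a set limit, the median over all tested compounds plus 3 SD, cut at about 9.5% in these data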;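 further: enzyme runs in reverse so mevalonate oxidation gives rising NADPH absorbance; 0% = complete reaction with DMSO and 100% = background rate lacking mevalonate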
An asterisk follows results filed as active; . = no result given; ! = a repeat was not active. A selection: hits, their analogues and other compounds. The true share with any hit is near 1.9%.

SMILES	EP2 mod	Furin inh	Calpain2 inh	PGE2 EP2 inh	Efa HMGR inh
Cc1cc(C)cc(N(C(=O)c2ccc(Br)o2)C2C=CS(=O)(=O)C2)c1 (stereo not drawn)	18	-27	-4	4	0
Cc1cc(C(=O)N2CCC3(CC2)Nc2ccccc2-n2cccc23)c(C)[nH]1	-70	.	.	7	.
CC(C)c1nc2sc3c(=O)[nH]cnc3c2c2c1CCC2	54	-11	-81	6	-2
CCN1CCc2c(sc(NC(=S)NC(=O)c3ccc(Cl)cc3)c2C(N)=O)C1	-59	-8	-17	41*	.
Cc1ccccc1NC(=O)c1oc2ccccc2c1C	-51	.	.	11	.
CS(=O)(=O)N(CC(N)=O)c1cccc(Br)c1	15	-13	-11	19	17*
COC(=O)c1ccc(NC(=O)c2ccc(N(C)S(C)(=O)=O)cc2)cc1	-6	-2	33	113*	-3
O=C1COc2ccc(S(=O)(=O)N3CCS(=O)(=O)CC3)cc2N1	-24	.	.	8	.
O=C(O)c1ccccc1CN1CCC[C@@H](C(=O)O)C1	3	.	.	48*	.
Cc1nc(SCc2ccc(C(=O)O)cc2)nc2c1CCCC2	61*!	-24	-14	6	1
COc1ccc(NC(=O)c2ccc3c(c2)n(C)c(=O)n3C)cc1	29	-17	-5	17	21*
CNc1ncccc1CN(Cc1cc(OC)ccc1OC)CC1CCCO1 (stereo not drawn)	36	.	.	4	.
Cn1nc(C(F)(F)F)c(C(=O)Nc2ccc(C(F)(F)F)cc2)c1Cl	-11	-20	1	17	-7
O=C1c2ccccc2-c2cc([N+](=O)[O-])c([N+](=O)[O-])cc21	-35	.	.	64*	.
O=S1(=O)c2ccccc2N=NN1Cc1ccc(Cl)c(Cl)c1	-36	-4	-21	45*	0
CCOC(=O)CCC(NC(=O)CC(=O)NC(CCC(=O)OCC)C(=O)OCC)C(=O)OCC (stereo not drawn)	25	-24	-4	11	10*
Cc1noc(NS(=O)(=O)c2ccc(NC(=O)c3ccc(N4C(=O)c5ccccc5C4=O)cc3)cc2)c1C	9	-33	83*	7	9
Cc1cc(NC(=O)c2ccc3c(c2)C(=O)N(CCC(C)C)C3=O)no1	18	-13	53*	22	0
COc1ccccc1NC(=O)N(Cc1ccc(F)cc1)Cc1cc2cc(OC)c(OC)cc2[nH]c1=O	-32	.	.	10	.
COc1cccc(/C=N/NC(=O)c2ccc(COc3ccc(Cl)cc3Cl)o2)c1	-35	-10	-137	18	-7
O=C(CCn1c(=O)sc2ccccc21)NCc1cccs1	-6	3	4	8	1
Cc1cc(C)c(C(=O)/C=C/c2ccc(C(C)C)cc2)c(=O)[nH]1	3	-9	7	83*	0
Cn1c(=O)c2c3c(sc2n2c(SCC(N)=O)nnc12)CC(C(C)(C)C)CC3 (stereo not drawn)	45	-11	66*	15	-3
CCOC(=O)CSc1ccc(-c2nc3cc(C)c(C)cc3[nH]2)cn1	-62	-22	-29	57*!	-2
CCOc1cc(/C=N/Nc2ccc(C(=O)O)cc2)ccc1OC(=O)c1ccccc1C	44	-16	82*	6	.
SMILES	EP2 mod	Furin inh	Calpain2 inh	PGE2 EP2 inh	Efa HMGR inh
CCc1nc2cc(NC(=O)COc3ncnc4ccccc34)ccc2n1C	-4	.	.	10	.
COc1cc(N=c2ssnc2Cl)cc(OC)c1	-6	-10	-12	95*	3
Cc1ccc(C(C(=O)NC(C)(C)C)N(Cc2ccc3c(c2)OCO3)C(=O)c2ccc(CN3CCOCC3)o2)o1 (stereo not drawn)	37	-30	-26	3	15*
Cc1cc(C)c2cc(C#N)c(N3CCCC3)nc2c1	54	-13	-119	4	-6
CNC(=O)CN(c1cccc(Br)c1)S(C)(=O)=O	34	-17	-27	13	-2
C/C=C/Cn1c(SCc2ccccc2)nc2c1c(=O)[nH]c(=O)n2C	66*!	-5	34	10	2
COc1cc(NS(=O)(=O)c2ccc(C)cc2)ccc1-n1cnnn1	21	-31	-5	153*	-1
CC(=O)Nc1cccc(NC(=O)Cc2cccs2)c1	-29	.	.	5	.
COc1ccc(N=N/C(=C\O)C(=O)c2ccco2)cc1	8	2	-12	5	-1
O=C(c1cccs1)c1no[n+]([O-])c1C(=O)c1cccs1	-17	-9	-56	130*	2
CCC(c1nnnn1C1CCCC1)N(Cc1ccco1)Cc1cc2cc(C)ccc2[nH]c1=O (stereo not drawn)	69*	.	.	8	.
CC(C)n1c(=O)n(CC(=O)N2CCCCC2)c2cccnc21	7	.	.	.	.
C=CCn1nc(C)n2c(cc3occc32)c1=O	-2	.	.	10	.
OCC(O)C(O)C(O)C(O)C(O)CO (stereo not drawn)	23	.	.	13	.
CCC(Sc1ccccn1)C(=O)Nc1cccc([N+](=O)[O-])c1 (stereo not drawn)	-3	-18	-6	4	14*
CCc1cccc(C)c1NC(=O)CO/N=C(\N)CC(=O)NC1CCCCC1	14	-39	-2	9	11*
CC(=O)Oc1ccc(C(=O)Nc2cccc(-c3nnc(-c4ccco4)o3)c2)cc1	-34	-14	0	9	.
O=C(NC1CC1)[C@H]1C=CCN1S(=O)(=O)c1cccc(F)c1	-1	.	.	.	.
COc1ccc2oc(=Nc3ccc(C(=O)O)cc3)c(C(=O)NCc3ccco3)cc2c1	-36	-17	14	12	15*
CC1CCN(S(=O)(=O)c2ccc(NC(=O)CSc3nnnn3C)cc2)CC1	-5	-24	59*	6	-4
c1ccc2c(c1)C(=Nc1ccc(N=C3c4ccccc4-c4ccccc43)cc1)c1ccccc1-2	-8	.	.	45*	.
O=C(O)c1ccc(CSc2nnc(-c3ccccc3)n2-c2ccccc2)cc1	25	-8	24	8	.
COc1cc(NC(=O)c2cccc(Cl)c2Cl)ccc1NC(=O)c1ccco1	-93	.	.	12	.
Cn1c(=O)c2c(nc(NCCNC(=O)C3CC3)n2Cc2ccc(Cl)cc2)n(C)c1=O	29	.	.	16	.
C=CCNC(=O)CN1CCC(NC(=O)c2ccc(OC)c(OC)c2)CC1	-18	.	.	7	.
SMILES	EP2 mod	Furin inh	Calpain2 inh	PGE2 EP2 inh	Efa HMGR inh
O=C(NC1CCCC1)C(c1cccs1)N(C(=O)Cc1cccs1)c1ccccc1F (stereo not drawn)	29	.	.	7	.
O=C(COc1ccccc1)Nc1ccccc1N1CCN(c2ccc(F)cc2)CC1	35	-11	-22	16	-2
CO[C@@H]1/C=C\O[C@]2(C)Oc3c(C)c(O)c4c(O)c(c(CN5CCN(C)CC5)c(O)c4c3C2=O)NC(=O)C(C)=C/C=C\[C@@H](C)[C@@H](O)[C@H](C)[C@@H](O)[C@H](C)[C@H](OC(C)=O)[C@@H]1C	28	.	.	40*	.
CCn1c2ccccc2n2c(=O)n(CC(=O)N3CCC(C(N)=O)CC3)nc12	14	.	.	6	.
Cc1ccc2nc3c(cc(C(=O)NCc4ccccc4)c(=N)n3C(C)C)c(=O)n2c1	11	.	.	12	.
CC1(C)CC(=O)C2=C(C1)OC1=C(C(=O)CC(C)(C)C1)C2c1c(O)cccc1Cl	-2	.	.	8	.
Cc1cc(C)n(C(=O)COc2ccc(Cl)cc2Cl)n1	36	-22	-21	3	-1
O=Nc1c(O)n(Cc2cccc(C(F)(F)F)c2)c2ccccc12	64*	-24	1	6	-1
COc1ccc(S(=O)(=O)N2CCC(C(=O)NCc3ccc(Cl)cc3)CC2)cc1C	-45	.	.	11	.
O=C(O)/C(=C\c1cccs1)c1ccccc1	4	-20	-25	15	12*
COc1ccc(C(=O)N2CCC(c3[nH]ncc3-c3ccncc3)CC2)o1	-13	.	.	.	.

Screening results from PubChem BioAssay.
